High-throughput results from PubChem.
Giardia FBPA inh – qHTS Assay for Inhibitors of Fructose-1,6-bisphosphate Aldolase from Giardia Lamblia; A8B2U2; purified Giardia FBPA; Potency, µM (series often up to 59.6 µM), for inactives: top-dose activity, negative = inhibition, actives largely listed as inhibitors; 0.71% of 290,000 active; AID 2451, 2010; further: potency means the concentration at half of the fitted maximal effect; on the % scale 0 is the no-effect control and ±100 the full control effect; nearly all actives have a fitted effect of over 55% in size
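Giardia FBPA (40 nM reagent) was preincubated 10 min at RT with compound (up to 57.5 uM final), then substrate plus GAPDH/TPI/NAD/arsenate coupling system with diaphorase/resazurin was added; resorufin fluorescence (525/598 nm) was read after 20 min.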
TbPYK inhibitor – qHTS of Trypanosoma Brucei Inhibitors; Potency, µM (doses to about 76.8 µM), for the others: at the highest dose activity, negative = inhibition, actives largely listed as inhibitors; TbPYK enzyme, Kinase-Glo Plus ATP luminescence, 45 min; 0.12% of 410,000 active; AID 624173, 2012; pyruvate kinase (Trypanosoma brucei), Q57TT1; further: potency means the concentration at half of the fitted maximal effect; on the % scale 0 is the no-effect control and ±100 the full control effect; nearly all actives have a fitted effect of over 50% in size
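Luminescence from Kinase-Glo Plus, added after a 45-minute room-temperature reaction, served as the end-point read-out. The enzyme and substrate were preincubated with compound before ADP (130 uM final) initiated turnover. Concentration-effect curves came from normalized qHTS data.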
CHX counter – Cycloheximide Counterscreen for Small Molecule Inhibitors of Shiga Toxin. cell reporter, cycloheximide protein synthesis inhibition counterscreen. max response, %. 12% of 300,000 active; in the data active means max response mostly above about 13%, no sharp cut-off; inactive means mostly below about 14%; further: read at 38.3 µM for the half of the compounds with a filed dose; 0% is about no effect
RE007 growth inh – qHTS Assay for Inhibitors of the HIV-1 protein Vpr; S. pombe RE007 Vpr strain, BacTiter-Glo ATP luminescence, 24 h; Potency, µM (titrated, usually from 92.2 µM), inactives show at the highest dose activity change, negative = less growth, hits mostly inhibitors; 0.21% of 360,000 active; active means well fitted falling curve with a large enough effect; inconclusive means small, poorly fitted or top-dose-only effect; inactive means no such curve, though single readings can be large or run the other way; further: potency means the concentration at half of the fitted maximal effect; on the % scale 0 is the no-effect control and ±100 the full control effect; nearly all actives have a fitted effect of over 50% in size
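Fission yeast RE007 carrying one integrated HIV-1 vpr copy, seeded at OD 0.01 in PMG+AL medium with 23 nL pinned compound. Grown 24 h at 30 degrees; viability read by BacTiter-Glo luminescence after 5 min.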
Shiga toxin inh – A qHTS for Small Molecule Inhibitors of Shiga Toxin; Vero cells, Shiga toxin protein synthesis inhibition reporter; inhibition, % at 38.7 µM; 9.2% of 290,000 active; AID 2315, 2010; in the data active means inhibition mostly above about 28%, no sharp cut-off; inactive means mostly below about 43%; further: 0% is about no effect
LmPK inhibitor – qHTS Assay for Inhibitors of Leishmania Mexicana Pyruvate Kinase (LmPK) | Q27686 | purified LmPK, Kinase-Glo ATP luminescence, 1 h | Potency, µM (titrated, usually from 57.5 µM), for the others: at the highest dose activity change, negative = inhibition, most hits filed as inhibitors | 0.37% of 290,000 active | AID 1721, 2009; further: potency means the concentration at half of the fitted maximal effect; on the % scale 0 is the no-effect control and ±100 the full control effect
Target sequence (Q27686 whole entry, looked up): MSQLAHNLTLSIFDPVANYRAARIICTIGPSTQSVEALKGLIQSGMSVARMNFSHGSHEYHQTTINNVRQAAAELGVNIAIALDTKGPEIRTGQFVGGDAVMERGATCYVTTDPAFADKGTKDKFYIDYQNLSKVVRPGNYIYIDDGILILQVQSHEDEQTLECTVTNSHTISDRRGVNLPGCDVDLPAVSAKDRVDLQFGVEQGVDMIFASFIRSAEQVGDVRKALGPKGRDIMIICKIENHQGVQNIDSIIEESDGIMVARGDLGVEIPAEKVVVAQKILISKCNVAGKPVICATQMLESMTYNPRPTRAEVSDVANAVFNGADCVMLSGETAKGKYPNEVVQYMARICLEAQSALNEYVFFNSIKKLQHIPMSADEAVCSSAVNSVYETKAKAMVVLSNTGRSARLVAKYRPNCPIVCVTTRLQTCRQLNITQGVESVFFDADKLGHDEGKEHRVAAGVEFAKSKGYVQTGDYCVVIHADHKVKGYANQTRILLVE
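Screened at intermediate enzyme activity to detect both inhibitors and activators: LmPK at 0.1 nM, with a 0.5 nM enzyme column as activation reference. PEP 0.5 mM, ADP 0.1 mM; ATP detected by luminescence after 1 h.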
An asterisk follows results filed as active; u = inconclusive; x = no result given; ! = repeats disagree; [ ] = another dose, or the depositor's remark. Only a selection was taken, and hits are over-represented in it overall. Unless noted, the call rests on the fitted dose curve; in most records, active means well fitted curve in the direction sought with a large enough effect; inconclusive means small, poorly fitted or top-dose-only effect, or another doubt; inactive means no such curve, though single readings can be large; an effect the other way counts as inactive or inconclusive.

SMILES	Giardia FBPA inh	TbPYK inhibitor	CHX counter	RE007 growth inh	Shiga toxin inh	LmPK inhibitor
COc1ccc(/C=N/c2oc(-c3ccccc3)cc2C#N)cc1OC	u	-14%	23*	-26%	62*	-2%
CCCCCCn1cnc2c(oc3nc4c(cc32)CCCC4)c1=O	-1%	-2%	12*	20%	9	1%
COc1ccc2ccccc2c1/C=N/NC(=O)c1ccc(C)nc1	-10%	-2%	15	-9%	7	-8%
Cc1cccc(OC(=O)c2cccnc2)c1	1%	-20%	-2	0%	x	4%
Cn1c(CCNC(=O)c2ccco2)nc2cc(NC(=O)C3CCCCC3)ccc21	-1%	0%	12*	-24%	37*	0%
Cc1nc(NS(=O)(=O)c2ccc(N)cc2)nc(C)c1Br	x	-2%	x	x	x	x
CC(C)Cc1cc(C(=O)Nc2ccc(Br)cc2)no1	3%	8%	36*	-9%	69	-5%
O=C(Nc1ccc(N2CCOCC2)nc1)c1ccc(Cl)cc1	-1%	-19%	16*	2%	49*	-1%
CC1(C(=O)Nc2ccccc2F)CCN1C(=O)Cc1ccc(-c2ccccc2)cc1 (centres undefined)	x	-7%	x	5%	x	x
COc1ccccc1NC(=O)C1=C(C)Nc2nc(SCc3ccccc3)nn2C1c1cccs1 (centres undefined)	x	0%	x	x	x	x
CN1C(=O)c2ccc(C(=O)Nc3ccc4c(c3)OCO4)cc2C1=O	x	1%	24*	-6%	38	-4%
COc1cc(C2NC(=O)NC(O)(C(F)(F)F)C2C(=O)c2cccs2)ccc1O (centres undefined)	3%	-4%	34*	0%	87*	1%
Cc1nnc(SCc2cccc([N+](=O)[O-])c2)s1	-14%	-4%	18*	8%	50	1%
COc1cccc(CNC(=O)Cc2csc3ccccc23)c1OC	x	-2%	x	x	x	x
COC(=O)N/N=C/c1ccc([N+](=O)[O-])s1	-6%	-29%	8	x	27	0%
COc1ccc(/C=N/N2C(=O)CSC2=S)cc1	-23%	1%	9	-10%	17	2%
Cn1cccc1C(=O)OCc1ccc(C(C)(C)C)cc1	-11%	1%	32*	-15%	98*	-1%
Cc1ccc(S(=O)(=O)c2nnn(-c3cccc(F)c3)c2N)cc1	-1%	0%	-5	-2%	19	9%[11.5 µM]
O=C(CN=C1NC(=O)C(c2ccccc2)(c2ccccc2)N1)NCc1ccc(F)cc1	-5%	5%	13	-4%	18	-2%
O=C(NCCc1c[nH]c2ccccc12)c1cc2sccc2n1Cc1ccccc1	-7%	2%	-2	4%	-4	5%
Cc1ccc(NC(=O)CCc2ccccc2)cc1C	x	-1%	x	9%	x	x
O=[N+]([O-])c1ccc(-c2cn(-c3ccccc3F)c(=S)[nH]2)cc1	1%	-44%	42*	-2%	131*	-1%
CCOc1ccc(/C=N/NC(=O)c2ccccc2NC(=O)c2ccc(OC)cc2)cc1	-3%	-10%	60*	-18%	45*	-13%
O=C(O)C1CC[C@@](C(=O)O)(c2ccccc2)c2ccccc21 (some centres undefined)	0%	x	x	x	x	x
CSc1cccc(NC(=O)CN2CCN(Cc3ccccc3C)S2(=O)=O)c1	x	2%[15.4 µM]	x	x	x	x
SMILES	Giardia FBPA inh	TbPYK inhibitor	CHX counter	RE007 growth inh	Shiga toxin inh	LmPK inhibitor
Cc1cc(Nc2cccc(Br)c2)n2c(nc3ccccc32)c1C#N	x	10%	x	x	x	x
O=C(NCc1ccco1)c1cc(-c2ccccc2)on1	4%	1%	48*	-17%	104*	-5%
CCCC(=O)Nc1nnc(SCc2cc(=O)n3cccc(C)c3n2)s1	x	8%	x	x	x	x
CC(=O)N(C)c1ccc(NC(=O)c2ccc([N+](=O)[O-])cc2Cl)cc1	2%	-4%	17	27%	66*	-4%
CC(=O)c1ccc(NC(=O)c2noc3c2CCc2ccccc2-3)cc1	x	4%	x	x	x	x
CCc1ccc(Nc2ncnc3nc[nH]c23)cc1	-3%	-17%	27*	-2%	62*	0%
CC1CCCCN1C(=O)Cn1c(SCC(=O)N(C)c2ccccc2)nc2ccccc21 (centres undefined)	x	2%	x	x	x	x
Cc1c(Nc2nc(-c3cccc([N+](=O)[O-])c3)cs2)c(=O)n(-c2ccccc2)n1C	5%	1%	-2	4%	-1	2%
COc1ccccc1-n1nnnc1SCC(=O)N(C)C1CCS(=O)(=O)C1 (centres undefined)	x	-17%	x	3%	x	x
CCn1c(NCc2ccc(OC)cc2)nc2ccccc21	-4%	2%	12*	-5%	23*	-6%
COc1ccc2oc(=N)c(C(=O)Nc3ccccc3)cc2c1	2%	4%	39*	5%	85*	-9%
Cc1ccc(-n2ncc(C(=O)NCCCN3CCCCC3)c2C2CCN(C(=O)OC(C)(C)C)CC2)cc1	x	1%[15.4 µM]	x	x	x	x
CC[C@H](C)N(C)C(=O)c1cc2ccccc2c(-c2ccccc2Cl)n1	8%	x	x	x	x	x
Cc1nnc(N2CCCC(C(=O)NCc3ccccc3F)C2)c2nn(-c3ccc(Cl)cc3)c(C)c12 (centres undefined)	x	-4%	x	x	x	x
COc1ccc(CN2CCn3ncc(C(=O)Nc4ccccc4)c3C2=O)cc1	6%	-4%	32*	9%	52*	0%
CC(=O)c1cccc(-n2c(CCC(=O)O)ccc2-c2cccs2)c1	8%	-18%	26*	-23%	52	2%
O=c1cnnc(N/N=C/c2c[nH]c3ccccc23)[nH]1	-11%	2%	-2	-17%	13	1%
Cc1ccccc1Nc1nc(NCc2ccco2)c2ccccc2n1	1%	0%	19*	-12%	49	-1%
CCOC(=O)CSc1nc2cc(C(=O)N3CCC(C(N)=O)CC3)ccc2c(=O)n1C1CCCCC1	-2%	-1%	-1	-25%	-7	1%
COc1ccc(S(=O)(=O)N2CCOCC2)cc1NC(=O)COc1ccc(C(C)=O)cc1OC	x	1%	x	1%	x	x
O=[N+]([O-])c1ccccc1OCCCOc1cccc2cccnc12	-28%	-2%	29*	-18%	x	6%
CCOC(=O)C1=CN(C)C=C(C(=O)OCC)C1c1ccsc1	3%	x	17*	6%[3.69 µM]	-6	11%
O=C(NC1CC1)c1ccc(CSCc2cccc(F)c2)o1	-8%	-4%	11*	4%	35	2%
CC1CCCN(C(=O)c2ccc(COc3ccccc3Br)cc2)C1 (centres undefined)	7%	4%	9.1*	-28%	15	8%
S=c1[nH]nc(-c2ccco2)n1/N=C/c1ccccn1	u	x	-2	x	-12	3%
Cn1c(SCC(=O)c2ccc3c(c2)Cc2ccccc2-3)nnc1-c1cccc(N)c1	33%	-18%	20*	-19%	14	-3%
O=C(COc1ccccc1)Nc1ccc2c(c1)nc1n2CCSC1	5%	-10%	24*	-9%	146	3%
O=C1Nc2ccc(Cl)cc2C12Nc1ccccc1-c1nnc(SCc3ccccc3F)nc1O2 (centres undefined)	-21%	-8%	28*	-23%	-48	-7%
